Laboratory results from PubChem BioAssay (NCI).
This is part of a sample that, as a whole, favours compounds with a hit. Of some 79,000 tested, about 15% had one in any assay. Calls of active or inactive are those of the source. Cut-off read from the data, not from the text of the source: active = growth inhibition above about 70%; inactive = the rest.

Assays:
[1] = NCI Yeast Anticancer Drug Screen. Data for the mec2-1 strain (AID 157); settings: S. cerevisiae mec2-1 strain, active compounds read high
Procedure, shortened: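 Strain: mec2-1 (DNA repair/cell cycle alteration). Compound exposure, then growth measured; inhibition expressed relative to vehicle.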

[2] = NCI Yeast Anticancer Drug Screen. Data for the rad14 strain (AID 159);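 note: 0% = growth of vehicle-treated control cultures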; settings: S. cerevisiae rad14 strain growth inhibition, active compounds read high
Procedure, shortened: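 Growth inhibition vs vehicle controls; genetically altered yeast strain (DNA damage repair defect) treated with test compounds.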

[3] = NCI Yeast Anticancer Drug Screen. Data for the sgs1 mgt1 strain (AID 161);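 note: 0% = growth of cultures given vehicle only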; settings: S. cerevisiae sgs1 mgt1 strain, active compounds read high
Procedure, shortened: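 Genetically altered yeast, compound exposure, growth inhibition relative to vehicle.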

[4] = NCI Yeast Anticancer Drug Screen. Data for the CLN2oe strain (AID 163);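 note: 0% = growth of vehicle-only control cultures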; settings: S. cerevisiae CLN2oe strain, active compounds read high
Procedure, shortened: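 Growth of a genetically modified yeast strain is measured after compound exposure and compared with cultures given vehicle alone.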

[5] = NCI Yeast Anticancer Drug Screen. Data for the bub3 strain (AID 167); settings: S. cerevisiae bub3 mutant strain, active compounds read high
Procedure, shortened: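 Readout: yeast growth inhibition, expressed relative to vehicle-only wells. The test organism is a mutant strain from a panel with lesions in DNA repair or checkpoint genes.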

[6] = NCI Yeast Anticancer Drug Screen. Data for the wt2 strain (AID 169);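 note: 0% = growth of vehicle-treated yeast cultures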; settings: S. cerevisiae wt2 strain growth inhibition, active compounds read high
Procedure, shortened: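 This strain belongs to a panel of yeast strains with defined genetic alterations in DNA damage repair or cell cycle control. Compounds are applied, and growth inhibition is measured against vehicle-treated cultures.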

[7] = NCI Yeast Anticancer Drug Screen. Data for the mlh1 strain (AID 171);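 note: 0% = growth of vehicle-treated control cultures of the same strain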; settings: S. cerevisiae mlh1 strain growth inhibition, active compounds read high
Procedure, shortened: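 Growth of the mutant yeast strain after compound exposure, expressed as inhibition relative to vehicle-only controls.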

[8] = NCI Yeast Anticancer Drug Screen. Data for the sgs1 strain (AID 173);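 note: 0% = growth of vehicle-only control cultures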; settings: S. cerevisiae sgs1 mutant, active compounds read high
Procedure, shortened: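 Growth of a yeast strain bearing a defined genetic alteration is measured after compound treatment. Inhibition is expressed relative to vehicle-only controls.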

[9] = NCI Yeast Anticancer Drug Screen. Data for the mlh1 rad18 strain (AID 175); settings: S. cerevisiae mlh1 rad18 strain growth inhibition, active compounds read high
Procedure, shortened: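 Read-out is yeast growth inhibition, calculated against vehicle-only controls. The compound was applied to a strain engineered with DNA damage repair alterations.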

[10] = NCI Yeast Anticancer Drug Screen. Data for the rad18 strain (AID 177); settings: S. cerevisiae rad18 mutant growth inhibition, active compounds read high
Procedure, shortened: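 Growth of the mutant yeast strain after compound exposure, normalised to vehicle-only cultures.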

[11] = NCI Yeast Anticancer Drug Screen. Data for the rad52 strain (AID 147);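 note: 0% = growth of vehicle-treated control cultures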; settings: S. cerevisiae rad52 mutant growth inhibition, active compounds read high
Procedure, shortened: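 Compounds are applied to a genetically defined yeast strain lacking normal DNA damage repair, and inhibition of growth is expressed relative to cultures given vehicle only.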

[12] = NCI Yeast Anticancer Drug Screen. Data for the wt1 strain (AID 149);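 note: 0% = growth of vehicle-treated wt1 cultures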; settings: S. cerevisiae wt1 strain (SPY 50644) growth inhibition, active compounds read high
Procedure, shortened: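 Growth inhibition read against vehicle controls after compound exposure of the wt1 yeast strain.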

[13] = NCI Yeast Anticancer Drug Screen. Data for the rad50EPP+ strain (AID 151);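 note: 0% = growth of vehicle-treated control cultures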; settings: S. cerevisiae rad50 mutant strain, active compounds read high
Procedure, shortened: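 Compounds were applied to the rad50EPP+ yeast strain, which bears a defined DNA repair alteration, and growth inhibition was determined relative to vehicle-treated cultures.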

[14] = NCI Yeast Anticancer Drug Screen. Data for the rad50 strain (AID 155);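 note: 0% = growth of vehicle-only cultures of the same strain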; settings: S. cerevisiae rad50 strain growth inhibition, active compounds read high
Procedure, shortened: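 Readout: growth inhibition relative to vehicle-treated cultures. Compound exposure was carried out in a genetically defined yeast strain deficient in DNA damage repair.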

[15] = NCI Yeast Anticancer Drug Screen. Data for the cln2 rad14 strain (AID 165);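 note: 0% = growth equal to vehicle treated cultures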; settings: S. cerevisiae cln2 rad14 strain, active compounds read high
Procedure, shortened: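 Compounds are applied to the cln2 rad14 yeast strain, and growth is then compared with that of vehicle-treated cultures to give inhibition.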

[16] = at 5.0 µM (retest, dose inferred, filed as 0.5)
[17] = at 50.0 µM (retest, dose inferred, filed as 5.0)

Measured: growth inhibition

Clc1ccc(C(c2ccc(Cl)cc2)N2CCNCC2)cc1
active: [1]; at 100.0 µM 98% | [2]; at 33.0 µM 71% | [2]; at 100.0 µM 98% | [3]; [17] 98% | [4]; at 100.0 µM 92% | [5]; at 33.0 µM 71% | [5]; [17] 96% | [5]; at 100.0 µM 94% | [6]; at 100.0 µM 99% | [7]; at 100.0 µM 98% | [8]; at 100.0 µM 98% | [9]; [17] 96% | [9]; at 50.0 µM 92.3% | [10]; at 100.0 µM 98%
inactive: [2]; at 1.2 µM -36% | [2]; at 3.7 µM -30% | [2]; at 11.0 µM -41% | [3]; [16] -35% | [4]; at 1.2 µM -1% | [4]; at 3.7 µM -2% | [4]; at 11.0 µM 1% | [4]; at 33.0 µM 18% | [5]; at 1.2 µM 1% | [5]; at 3.7 µM 3% | [5]; [16] 12% | [5]; at 11.0 µM 12% | [6]; at 1.2 µM -3% | [6]; at 3.7 µM -2% | [6]; at 11.0 µM -81% | [6]; at 33.0 µM 46% | [7]; at 1.2 µM -35% | [7]; at 3.7 µM -34% | [7]; at 11.0 µM -34% | [7]; at 33.0 µM 49% | [8]; at 1.2 µM -26% | [8]; at 3.7 µM -33% | [8]; at 11.0 µM -34% | [8]; at 33.0 µM 41% | [9]; [16] 45% | [10]; at 1.2 µM 3% | [10]; at 3.7 µM -7% | [10]; at 11.0 µM 4% | [10]; at 33.0 µM 65%

COc1cc(C(C)(C)C)cc(OC)c1C(O)(c1c(OC)cc(C(C)(C)C)cc1OC)c1c(OC)cc(C(C)(C)C)cc1OC
inactive: [11]; at 1.2 µM -10% | [11]; at 3.7 µM 33% | [12]; at 1.2 µM 4% | [12]; at 3.7 µM 42% | [13]; at 1.2 µM -1% | [13]; at 3.7 µM 14% | [14]; at 1.2 µM 25% | [14]; at 3.7 µM 30% | [14]; [16] 33% | [1]; at 1.2 µM -22% | [1]; at 3.7 µM 32% | [2]; at 1.2 µM -24% | [2]; at 3.7 µM -28% | [3]; [16] 13% | [4]; at 1.2 µM 31% | [4]; at 3.7 µM 45% | [15]; [16] 47% | [6]; at 1.2 µM -17% | [6]; at 3.7 µM 15% | [7]; at 1.2 µM -19% | [7]; at 3.7 µM -12% | [8]; at 1.2 µM -3% | [8]; at 3.7 µM 4% | [9]; [16] 15% | [10]; at 1.2 µM -4% | [10]; at 3.7 µM 10%
active: [11]; at 11.0 µM 88% | [11]; at 33.0 µM 92% | [11]; at 100.0 µM 84% | [12]; at 11.0 µM 93% | [12]; at 33.0 µM 94% | [12]; at 100.0 µM 91% | [13]; at 11.0 µM 87% | [13]; at 33.0 µM 92% | [13]; at 100.0 µM 83% | [14]; at 11.0 µM 92% | [14]; at 33.0 µM 93% | [14]; [17] 94% | [14]; at 50.0 µM 78% | [14]; at 100.0 µM 88% | [1]; [16] 81% | [1]; at 11.0 µM 90% | [1]; at 33.0 µM 94% | [1]; [17] 96% | [1]; at 50.0 µM 79.7% | [1]; at 100.0 µM 90% | [2]; at 11.0 µM 88% | [2]; at 33.0 µM 91% | [2]; at 100.0 µM 86% | [3]; [17] 97% | [3]; at 50.0 µM 80.1% | [4]; at 11.0 µM 87% | [4]; at 33.0 µM 93% | [4]; at 100.0 µM 89% | [15]; [17] 96% | [15]; at 50.0 µM 77.3% | [6]; at 11.0 µM 92% | [6]; at 33.0 µM 94% | [6]; at 100.0 µM 82% | [7]; at 11.0 µM 89% | [7]; at 33.0 µM 94% | [7]; at 100.0 µM 88% | [8]; at 11.0 µM 95% | [8]; at 33.0 µM 95% | [8]; at 100.0 µM 89% | [9]; [17] 93% | [9]; at 50.0 µM 76.1% | [10]; at 11.0 µM 93% | [10]; at 33.0 µM 94% | [10]; at 100.0 µM 87%

Cc1ccc(S(=O)(=O)N/N=C/c2c(O)ccc3ccccc23)cc1
active: [11]; at 11.0 µM 81% | [11]; at 33.0 µM 83% | [11]; at 100.0 µM 79% | [12]; at 100.0 µM 84% | [14]; at 11.0 µM 79% | [14]; at 33.0 µM 82% | [14]; [17] 86% | [14]; at 50.0 µM 79.9% | [14]; at 100.0 µM 78% | [1]; [17] 79% | [1]; at 50.0 µM 79.5% | [1]; at 100.0 µM 79% | [2]; at 33.0 µM 73% | [2]; at 100.0 µM 83% | [3]; [17] 91% | [4]; at 100.0 µM 71% | [15]; [17] 89% | [5]; at 33.0 µM 70% | [5]; [17] 85% | [5]; at 100.0 µM 77% | [6]; at 33.0 µM 81% | [6]; at 100.0 µM 88% | [7]; at 100.0 µM 78% | [8]; at 11.0 µM 76% | [8]; at 33.0 µM 80% | [8]; at 100.0 µM 87% | [9]; at 50.0 µM 78.5% | [10]; at 11.0 µM 87% | [10]; at 33.0 µM 87% | [10]; at 100.0 µM 83%
inactive: [11]; at 1.2 µM -8% | [11]; at 3.7 µM 9% | [12]; at 1.2 µM -8% | [12]; at 3.7 µM -15% | [12]; at 11.0 µM 37% | [12]; at 33.0 µM 59% | [13]; at 1.2 µM -6% | [13]; at 3.7 µM 3% | [13]; at 11.0 µM -16% | [13]; at 33.0 µM -8% | [13]; at 100.0 µM 24% | [14]; at 1.2 µM 19% | [14]; at 3.7 µM 10% | [14]; [16] 36% | [1]; at 1.2 µM -1% | [1]; at 3.7 µM 1% | [1]; [16] 53% | [1]; at 11.0 µM 55% | [1]; at 33.0 µM 66% | [2]; at 1.2 µM -14% | [2]; at 3.7 µM -14% | [2]; at 11.0 µM 59% | [3]; [16] -10% | [4]; at 1.2 µM -17% | [4]; at 3.7 µM 8% | [4]; at 11.0 µM 52% | [4]; at 33.0 µM 58% | [15]; [16] 21% | [5]; at 1.2 µM 17% | [5]; at 3.7 µM 34% | [5]; [16] 37% | [5]; at 11.0 µM 55% | [6]; at 1.2 µM -5% | [6]; at 3.7 µM -9% | [6]; at 11.0 µM 43% | [7]; at 1.2 µM -30% | [7]; at 3.7 µM -42% | [7]; at 11.0 µM 49% | [7]; at 33.0 µM 56% | [8]; at 1.2 µM 26% | [8]; at 3.7 µM 42% | [9]; [16] 44% | [9]; [17] 64% | [10]; at 1.2 µM 8% | [10]; at 3.7 µM 17%
